Data on 5 compounds can be found in ChEMBL document CHEMBL3988442, “University of Dundee, Small-Polar-MMV Screening Library” (2021).

Holding throughout (set-up): scale not given: direction of the effect not stated beside the values
For test [1], the target named is Protein translocase subunit SecA (Escherichia coli (strain K12)) (UniProt P10408). Nature of the test: Assay to Identify E. coli SecA ATPase Inhibitors. As to conditions: 30 µM. The class given is functional.
The target in test [2] is T1, Ubiquitin-activating enzyme e1, putative (Leishmania donovani (strain BPK282A1)) (UniProt E9BSI1).
T1 sequence (whole entry): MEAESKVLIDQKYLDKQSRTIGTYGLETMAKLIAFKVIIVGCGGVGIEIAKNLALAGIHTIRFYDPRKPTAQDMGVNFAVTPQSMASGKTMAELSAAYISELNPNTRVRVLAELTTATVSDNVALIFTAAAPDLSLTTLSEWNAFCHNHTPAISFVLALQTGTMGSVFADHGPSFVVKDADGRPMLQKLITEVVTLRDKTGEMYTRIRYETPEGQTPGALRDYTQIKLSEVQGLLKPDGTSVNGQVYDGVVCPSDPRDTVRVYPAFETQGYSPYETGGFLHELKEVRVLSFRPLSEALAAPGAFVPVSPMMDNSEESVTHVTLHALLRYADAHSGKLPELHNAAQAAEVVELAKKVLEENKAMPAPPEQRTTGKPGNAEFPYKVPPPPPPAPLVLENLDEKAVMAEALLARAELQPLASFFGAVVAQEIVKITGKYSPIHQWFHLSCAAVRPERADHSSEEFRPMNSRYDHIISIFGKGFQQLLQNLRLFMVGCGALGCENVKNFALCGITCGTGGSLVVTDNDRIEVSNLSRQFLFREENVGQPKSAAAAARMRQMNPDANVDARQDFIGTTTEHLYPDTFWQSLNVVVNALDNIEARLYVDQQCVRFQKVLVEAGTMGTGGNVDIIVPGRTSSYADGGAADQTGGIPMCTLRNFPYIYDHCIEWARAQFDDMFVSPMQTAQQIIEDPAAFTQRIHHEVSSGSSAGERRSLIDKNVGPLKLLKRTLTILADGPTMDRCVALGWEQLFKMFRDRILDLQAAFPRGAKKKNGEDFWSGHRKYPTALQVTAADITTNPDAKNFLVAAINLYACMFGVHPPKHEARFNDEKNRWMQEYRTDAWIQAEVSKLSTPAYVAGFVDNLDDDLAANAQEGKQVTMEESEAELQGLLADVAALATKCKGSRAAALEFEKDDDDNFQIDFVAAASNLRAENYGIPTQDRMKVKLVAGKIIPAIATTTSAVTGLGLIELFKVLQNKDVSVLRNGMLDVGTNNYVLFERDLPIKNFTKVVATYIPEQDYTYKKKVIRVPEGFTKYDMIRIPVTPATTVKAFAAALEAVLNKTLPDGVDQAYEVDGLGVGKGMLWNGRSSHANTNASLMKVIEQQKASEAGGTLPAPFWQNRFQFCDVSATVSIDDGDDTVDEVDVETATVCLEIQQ
Nature of the test: Leishmania donovani Ubiquitin Activating Enzyme (LdE1). The class given is functional. As to conditions: 30 µM.

Test [3] deals with T2, Aspartate--tRNA(Asp/Asn) ligase (Mycobacterium tuberculosis (strain ATCC 25618 / H37Rv)) (UniProt P9WFW3).
T2 sequence (whole entry): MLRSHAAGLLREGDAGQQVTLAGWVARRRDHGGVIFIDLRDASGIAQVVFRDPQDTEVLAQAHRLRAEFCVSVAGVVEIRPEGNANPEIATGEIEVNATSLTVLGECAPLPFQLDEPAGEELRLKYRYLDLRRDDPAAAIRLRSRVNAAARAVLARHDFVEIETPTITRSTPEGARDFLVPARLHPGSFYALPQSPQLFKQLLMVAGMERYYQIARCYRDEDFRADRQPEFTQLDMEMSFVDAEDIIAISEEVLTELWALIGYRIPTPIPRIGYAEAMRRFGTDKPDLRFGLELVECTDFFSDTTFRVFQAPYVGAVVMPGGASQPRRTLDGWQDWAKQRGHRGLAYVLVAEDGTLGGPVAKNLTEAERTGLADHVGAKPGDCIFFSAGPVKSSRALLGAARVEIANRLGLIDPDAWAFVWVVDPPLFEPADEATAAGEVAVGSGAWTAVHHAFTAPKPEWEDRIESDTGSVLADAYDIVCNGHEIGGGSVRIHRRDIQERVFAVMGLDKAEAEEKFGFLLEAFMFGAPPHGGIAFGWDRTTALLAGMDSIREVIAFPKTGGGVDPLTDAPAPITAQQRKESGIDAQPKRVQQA
Nature of the test: Assay for Asp RNA synthetase-1 from Mycobacterium tuberculosis. The format is functional. Conditions: 30 µM.

Test [4] deals with AMP-activated protein kinase, AMPK (Homo sapiens) (UniProt P54646+O43741+P54619+Q9UGJ0+Q9Y478+Q13131+Q9UGI9). Description: AMP-dependent Kinase enzyme assay. An in vitro enzyme assay that detects ADP turnover that is directly proportional to AMPK activity. This uses naive AMPK that is activated during the assay with MK-8722. Conditions: 30 µM. The class given is functional.
Test [5] concerns the target Sialic acid-binding Ig-like lectin 9 (Homo sapiens) (UniProt Q9Y336). Nature of the test: Hs-Siglec9 ALPHAscreen SOP 20170721. As to conditions: 10 µM. In general terms: Alpha assays give light when donor and acceptor beads are brought close together.
In the next test the test system is Trypanosoma cruzi. Description: Trypanosoma cruzi phosphomannomutase and mannose-1-phosphate guanylyltransferase assay. The format is functional. Conditions: 10 µM.
Test [6] has as its target T3, Arginase-2, mitochondrial (Homo sapiens) (UniProt P78540).
T3 sequence (whole entry): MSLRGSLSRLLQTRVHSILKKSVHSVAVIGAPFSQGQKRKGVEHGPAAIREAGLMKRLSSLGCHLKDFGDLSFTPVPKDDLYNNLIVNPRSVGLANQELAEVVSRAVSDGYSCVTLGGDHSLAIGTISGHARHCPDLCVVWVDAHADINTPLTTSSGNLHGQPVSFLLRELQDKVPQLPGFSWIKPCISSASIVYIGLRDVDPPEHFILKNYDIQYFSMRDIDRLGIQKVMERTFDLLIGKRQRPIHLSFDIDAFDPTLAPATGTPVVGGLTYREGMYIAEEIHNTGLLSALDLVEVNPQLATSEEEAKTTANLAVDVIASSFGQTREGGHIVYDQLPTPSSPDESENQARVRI
Description: in vitro enzyme assay to detect the production of urea directly proportional to the activity of Arginase II. Also: in the data most compounds retested in dose-response had high values. The format is functional. Conditions: 33.3 µM.

Test [7] concerns the target T4, Proteasome subunit beta (Trypanosoma cruzi) (UniProt O96673).
T4 sequence (whole entry): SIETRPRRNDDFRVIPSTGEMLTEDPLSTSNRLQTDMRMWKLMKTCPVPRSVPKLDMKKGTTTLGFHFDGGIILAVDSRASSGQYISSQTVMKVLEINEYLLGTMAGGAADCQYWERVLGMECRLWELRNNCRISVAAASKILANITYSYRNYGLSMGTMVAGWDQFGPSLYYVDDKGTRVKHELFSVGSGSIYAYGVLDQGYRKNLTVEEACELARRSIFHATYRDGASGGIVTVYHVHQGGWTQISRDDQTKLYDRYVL
Nature of the test: Trypanosoma cruzi proteasome chymotrypsin-like activity (TcProtChymo) assay. Also: in the data most compounds retested in dose-response had high values. As to conditions: 9.37 µM. The format is functional.

The species named for the next test is Homo sapiens. Nature of the test: To identify inhibition of the IFN signalling (Jak-Stat) pathway via expression of an eGFP reporter gene under the control of an IFN-stimulated response element (ISRE) containing MxA promoter. The format is functional. Conditions: 30 µM.
Test [8] has as its target Shiga toxin 2 (Escherichia coli O157:H7) (UniProt P09385+P09386). Nature of the test: E. coli 0.157:H7 Shiga Toxin SOP - stx2 screening assay. The class given is functional. As to conditions: 30 µM.
Test [9] has as its target T5, Tyrosyl-tRNA synthetase, putative (Trypanosoma cruzi (strain CL Brener)) (UniProt Q4DSP6).
T5 sequence (whole entry): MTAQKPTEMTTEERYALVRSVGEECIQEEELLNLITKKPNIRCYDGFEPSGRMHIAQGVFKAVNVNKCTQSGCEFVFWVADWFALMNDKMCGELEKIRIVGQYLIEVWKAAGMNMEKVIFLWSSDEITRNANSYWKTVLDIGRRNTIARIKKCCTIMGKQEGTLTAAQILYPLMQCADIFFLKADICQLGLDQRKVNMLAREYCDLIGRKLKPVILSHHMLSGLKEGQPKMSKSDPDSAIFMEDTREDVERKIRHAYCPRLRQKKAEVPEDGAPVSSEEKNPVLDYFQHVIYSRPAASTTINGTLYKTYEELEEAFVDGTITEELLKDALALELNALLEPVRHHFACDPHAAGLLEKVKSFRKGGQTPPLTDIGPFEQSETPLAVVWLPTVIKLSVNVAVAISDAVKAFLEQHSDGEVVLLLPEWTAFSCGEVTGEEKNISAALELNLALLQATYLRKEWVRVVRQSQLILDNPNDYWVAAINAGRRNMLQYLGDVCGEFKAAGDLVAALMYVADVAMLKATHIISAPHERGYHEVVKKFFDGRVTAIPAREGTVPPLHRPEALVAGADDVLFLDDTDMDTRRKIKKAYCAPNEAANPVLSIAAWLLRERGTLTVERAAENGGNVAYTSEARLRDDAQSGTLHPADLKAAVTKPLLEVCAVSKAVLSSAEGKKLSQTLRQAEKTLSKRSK
Nature of the test: Trypanosoma cruzi tyrosyl tRNA synthetase (TcYRS) _High Tyrosine SOP. Also: in the data most compounds retested in dose-response had high values. The class given is functional. Conditions: 30 µM.

For test [10], the target named is T5, Tyrosyl-tRNA synthetase, putative (Trypanosoma cruzi (strain CL Brener)). Nature of the test: Trypanosoma cruzi tyrosyl tRNA synthetase (TcYRS) SOP. The format is functional. As to conditions: 30 µM.
Test [11] deals with Chromo domain-containing protein 1 (Saccharomyces cerevisiae (strain ATCC 204508 / S288c) (Baker's yeast)) (UniProt P32657). Nature of the test: ScCHD-1 Enzyme Inhibition Assay. Also: in the data most compounds retested in dose-response had high values. The format is functional. Conditions: 30 µM.
Sequence of Chromo domain-containing protein 1 (Saccharomyces cerevisiae (strain ATCC 204508 / S288c) (Baker's yeast)) (P32657 whole entry, the tested form may be a part): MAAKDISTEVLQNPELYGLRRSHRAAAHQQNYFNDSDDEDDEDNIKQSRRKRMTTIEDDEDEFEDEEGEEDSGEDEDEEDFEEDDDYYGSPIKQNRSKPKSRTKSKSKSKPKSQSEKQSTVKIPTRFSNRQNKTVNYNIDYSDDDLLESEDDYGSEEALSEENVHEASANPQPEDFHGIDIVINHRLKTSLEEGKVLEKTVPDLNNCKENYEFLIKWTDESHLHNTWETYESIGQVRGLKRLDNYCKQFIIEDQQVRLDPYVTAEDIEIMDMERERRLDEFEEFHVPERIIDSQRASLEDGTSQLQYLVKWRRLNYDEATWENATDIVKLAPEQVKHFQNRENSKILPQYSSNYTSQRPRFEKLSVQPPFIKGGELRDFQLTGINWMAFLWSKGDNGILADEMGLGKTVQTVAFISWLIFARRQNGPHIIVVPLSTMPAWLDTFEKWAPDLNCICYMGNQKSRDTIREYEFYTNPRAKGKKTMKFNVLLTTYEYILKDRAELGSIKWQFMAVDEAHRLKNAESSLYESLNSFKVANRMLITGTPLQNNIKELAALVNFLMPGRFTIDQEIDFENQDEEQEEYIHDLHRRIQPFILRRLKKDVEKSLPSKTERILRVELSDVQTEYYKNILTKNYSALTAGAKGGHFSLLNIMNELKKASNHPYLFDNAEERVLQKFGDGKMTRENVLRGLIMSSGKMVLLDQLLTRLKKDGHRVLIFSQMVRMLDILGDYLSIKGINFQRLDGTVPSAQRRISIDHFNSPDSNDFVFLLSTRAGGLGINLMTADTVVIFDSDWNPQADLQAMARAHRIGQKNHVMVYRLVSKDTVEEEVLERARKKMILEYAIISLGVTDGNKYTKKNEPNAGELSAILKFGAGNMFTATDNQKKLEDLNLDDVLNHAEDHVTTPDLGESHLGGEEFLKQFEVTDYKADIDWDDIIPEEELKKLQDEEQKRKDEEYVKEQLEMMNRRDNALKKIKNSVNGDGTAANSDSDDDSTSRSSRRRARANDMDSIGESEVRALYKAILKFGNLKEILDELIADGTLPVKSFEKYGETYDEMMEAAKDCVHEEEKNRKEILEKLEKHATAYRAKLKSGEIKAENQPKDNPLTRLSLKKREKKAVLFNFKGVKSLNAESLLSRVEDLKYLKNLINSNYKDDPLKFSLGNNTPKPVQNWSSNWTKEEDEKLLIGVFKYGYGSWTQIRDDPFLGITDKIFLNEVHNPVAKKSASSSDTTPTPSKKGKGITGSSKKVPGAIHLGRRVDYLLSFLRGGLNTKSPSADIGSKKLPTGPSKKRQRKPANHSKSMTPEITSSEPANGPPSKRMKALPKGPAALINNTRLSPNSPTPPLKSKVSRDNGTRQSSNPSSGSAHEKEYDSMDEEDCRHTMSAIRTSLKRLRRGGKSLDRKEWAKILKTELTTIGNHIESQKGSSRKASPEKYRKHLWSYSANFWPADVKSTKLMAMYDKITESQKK

The structures appear in SMILES notation. For some assays here: Measured potencies and affinities stand elsewhere.

Sequence of Protein translocase subunit SecA (Escherichia coli (strain K12)) (P10408 whole entry): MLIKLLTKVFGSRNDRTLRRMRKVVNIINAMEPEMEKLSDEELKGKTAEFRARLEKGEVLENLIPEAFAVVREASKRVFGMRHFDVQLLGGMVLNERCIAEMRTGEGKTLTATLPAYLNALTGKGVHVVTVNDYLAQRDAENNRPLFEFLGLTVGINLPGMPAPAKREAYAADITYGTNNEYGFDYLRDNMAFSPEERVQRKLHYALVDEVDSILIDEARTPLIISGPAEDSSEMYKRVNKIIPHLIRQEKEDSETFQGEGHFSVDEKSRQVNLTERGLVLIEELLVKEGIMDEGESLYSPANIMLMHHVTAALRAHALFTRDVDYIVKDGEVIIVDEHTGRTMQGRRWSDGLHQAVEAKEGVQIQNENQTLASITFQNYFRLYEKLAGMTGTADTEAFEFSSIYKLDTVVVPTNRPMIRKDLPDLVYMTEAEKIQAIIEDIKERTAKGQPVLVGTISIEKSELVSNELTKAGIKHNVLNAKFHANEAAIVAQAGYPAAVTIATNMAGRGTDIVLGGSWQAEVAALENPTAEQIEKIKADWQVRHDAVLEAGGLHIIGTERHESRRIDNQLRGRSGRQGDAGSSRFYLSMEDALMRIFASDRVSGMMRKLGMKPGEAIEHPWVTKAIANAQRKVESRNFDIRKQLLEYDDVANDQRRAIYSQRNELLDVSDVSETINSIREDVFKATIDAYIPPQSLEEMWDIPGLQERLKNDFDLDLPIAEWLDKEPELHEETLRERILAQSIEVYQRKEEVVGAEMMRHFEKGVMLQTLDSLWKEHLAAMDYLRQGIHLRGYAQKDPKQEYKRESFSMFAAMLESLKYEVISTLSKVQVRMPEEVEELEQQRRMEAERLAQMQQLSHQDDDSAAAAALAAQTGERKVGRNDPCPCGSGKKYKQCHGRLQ
Sequence of Sialic acid-binding Ig-like lectin 9 (Homo sapiens) (Q9Y336 whole entry): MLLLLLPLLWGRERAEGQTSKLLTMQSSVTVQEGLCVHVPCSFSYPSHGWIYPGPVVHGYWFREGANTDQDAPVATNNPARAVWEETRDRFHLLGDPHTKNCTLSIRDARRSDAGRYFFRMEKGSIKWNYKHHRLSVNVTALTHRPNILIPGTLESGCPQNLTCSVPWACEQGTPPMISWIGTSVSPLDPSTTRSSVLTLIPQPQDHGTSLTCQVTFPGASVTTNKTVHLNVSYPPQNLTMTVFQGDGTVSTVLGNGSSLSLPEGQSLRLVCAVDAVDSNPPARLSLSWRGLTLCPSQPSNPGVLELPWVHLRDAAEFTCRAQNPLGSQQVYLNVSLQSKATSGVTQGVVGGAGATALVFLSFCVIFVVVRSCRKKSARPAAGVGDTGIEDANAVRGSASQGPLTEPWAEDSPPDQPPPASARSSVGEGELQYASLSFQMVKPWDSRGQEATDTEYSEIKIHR

Consider `CCOCC(O)CN1CCN(C(=O)Cc2ccc(C)nc2)CC1` (stereo not given), for which the Percent Effect in test [1] is -0.896%; in test [2] it was 18.4%; in [3], -0.811%; in test [4] it was 1.93%; in [5], 7.02%; in the test on Trypanosoma cruzi it was -3.38%. For the same compound, the Percent Effect turned out to be 3.83% in test [6]; 15.9% in test [7]; 10.3% in the test listed under Homo sapiens; 27% in test [8]; 11.3% in [9]; 17.1% in test [10]. Also, in [11], the Percent Effect was -5.52%.
Consider `CN(Cc1cncnc1)[C@H]1CN(CC2CC2)[C@@H]2CCCO[C@@H]21`, for which the Percent Effect is -2.97% in test [1]; 10.7% in test [2]; 3.35% in [3]; -6.16% in test [4]; 2.33% in test [5]; 4.44% with Trypanosoma cruzi. Moreover, the Percent Effect in [6] is -51.8%; in [7], 11.6%; in the test filed under Homo sapiens it was -0.287%; in test [8], -9.01%; in test [9], 5.21%; in test [10], 2.5%. The Percent Effect in [11] was -8.19%.
`c1ccc(CO[C@@H]2CO[C@@]3(CCN(Cc4ccccn4)C3)C2)nc1`: the Percent Effect is -5.26% in [1]; 6.67% in test [2]; 0.581% in test [3]; 5.55% in test [4]; 4.84% in [5]; -1.18% in the test with Trypanosoma cruzi. For the same compound, the Percent Effect was 4.75% in test [6]; 6.84% in test [7]; -42% in the test filed under Homo sapiens; -15.8% in [8]; 5.29% in test [9]; 5.13% in [10]. Besides, in test [11], the Percent Effect was -3.05%.
`Cc1ccccc1CC(=O)N1CCN(C2CCOC2=O)CC1` (stereo not given): the Percent Effect in [1] is -3.96%; in [2], 13.5%; in test [3], -0.136%; in [4], -7.8%; in test [5], 2.56%; in the test with Trypanosoma cruzi, -5.75%. In addition, the Percent Effect in [6] was -2.81%; in test [7] it was 7.03%; in the test listed under Homo sapiens, 11.9%; in test [8] it was 23.2%; in test [9], 10.3%; in test [10], 16.1%. Besides, in test [11], the Percent Effect is -7.37%.
Turning to `O=C(c1cc(-n2cccc2)ccc1Cl)N1CCC2(CC1)OCCO2`, the Percent Effect in test [1] was -3.83%; in [2], 7.89%; in test [3] it was 3.38%; in test [4] it was 15.4%; in test [5] it was -3.27%; in the test on Trypanosoma cruzi, -0.876%. For the same compound, the Percent Effect in test [6] is -8.28%; in test [7], 15.8%; in the test filed under Homo sapiens it was 1.48%; in [8] it was 8.93%; in test [9], 2.13%; in test [10], 10.4%. The Percent Effect in test [11] was -2.85%.
